Results filed as inconclusive are left out. The source made the active and inactive calls. Unless noted, calls follow the shape of the dose curve; as a rule, active = well fitted curve in the direction sought with a large enough effect; inconclusive = small, poorly fitted or top-dose-only effect, or another doubt; inactive = no such curve, though single readings can be large; an effect the other way counts as inactive or inconclusive.
Tests used:
[1] = NCATS anti-infectives library activity on HEK293 viability as a counter-qHTS vs the C. elegans viability qHTS (AID 1745854); also: % is scaled to controls: 0 for no effect and ±100 for the full control effect
Method in brief: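 Cytotoxicity counter-screen to a worm viability qHTS: CellTiter-Glo luminescence read 10 min after reagent addition. Compounds (final up to 41.7 uM, a 1:5 dilution series) incubated 24 hr at 37C with 1,500 HEK293 cells per well; digitonin control.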

[2] = NCATS anti-infectives library activity on the primary C. elegans qHTS viability assay (AID 1745855; calls by dose curve)
Method in brief: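 GFP read-out by 488 nm laser cytometry at day 0, 3 and 7, gated on object perimeter, area and peak intensity, scored viability of PE254-GFP-FLuc worms exposed to compound in S medium with bacterial capsules at 21 °C.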

[3] = molecular target: Glutathione peroxidase 1 (Homo sapiens) (UniProt P07203); experiment: Primary qHTS Assay for Inhibitors of Recombinant Selenoprotein Glutathione Peroxidase 1 (GPX1) (AID 1845191); also: nearly all actives have a fitted effect of over 65% in size
Chain of Glutathione peroxidase 1 (Homo sapiens) (P07203 whole entry, looked up): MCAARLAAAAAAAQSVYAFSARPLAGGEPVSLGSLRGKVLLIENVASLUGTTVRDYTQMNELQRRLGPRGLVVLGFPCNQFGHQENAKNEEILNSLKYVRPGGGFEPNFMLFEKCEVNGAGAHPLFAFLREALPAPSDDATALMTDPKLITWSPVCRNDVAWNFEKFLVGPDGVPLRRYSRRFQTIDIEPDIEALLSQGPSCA
Method in brief: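 GPX1 10 nM, GR 100 nM, GSH 1 mM, NADPH 0.5 mM, CHP 0.5 mM (final). 30-min cpd preincubation, RT. Ex340/Em450 read t=0, t=15 min.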

[4] = Viability counterscreen for antagonist of constitutive androstane receptor (CAR) against the NCATS DSHEA and TCM libraries (AID 1794837);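 also: compound exposure lasted 24 h before viability reading; 0% is about no effect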
Method in brief: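 HepG2-CYP2B6-hCAR cells (2,500/well) were allowed to attach for 5 h, then exposed to compounds with 48 uM CITCO for 24 h at 37C. Viability was read by CellTiter-Fluor fluorescence after 1 h.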

[5] = Viability counterscreen for agonist of constitutive androstane receptor (CAR) against the NCATS DSHEA and TCM libraries (AID 1794838); also: 0% is about no effect
Method in brief: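 HepG2-CYP2B6-hCAR cells (2,500/well) attached 5 h, then got compounds plus 0.75 uM PK11195 final. After 24 h at 37C, viability read by CellTiter-Fluor fluorescence (Ex/Em 405/540 nm).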

[6] = molecular target: Nuclear receptor subfamily 1 group I member 3 (Homo sapiens) (UniProt Q14994); experiment: Primary qHTS for agonist of constitutive androstane receptor (CAR) against the NCATS DSHEA and TCM libraries (AID 1794839);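 also: HepG2 cells expressing human CAR with a CYP2B6 reporter plus PK11195 antagonist; 0% is about no effect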
Chain of Nuclear receptor subfamily 1 group I member 3 (Homo sapiens) (Q14994 whole entry, looked up): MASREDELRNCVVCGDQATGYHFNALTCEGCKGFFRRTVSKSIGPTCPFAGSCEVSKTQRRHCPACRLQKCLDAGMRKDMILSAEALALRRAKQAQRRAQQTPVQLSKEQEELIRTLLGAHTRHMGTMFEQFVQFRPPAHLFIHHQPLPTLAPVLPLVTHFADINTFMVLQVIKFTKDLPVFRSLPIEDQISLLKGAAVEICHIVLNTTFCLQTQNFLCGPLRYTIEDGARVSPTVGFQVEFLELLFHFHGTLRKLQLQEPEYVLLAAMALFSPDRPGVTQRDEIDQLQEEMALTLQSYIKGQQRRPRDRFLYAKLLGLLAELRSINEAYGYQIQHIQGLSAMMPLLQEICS
Method in brief: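 HepG2-CYP2B6-hCAR cells (2,500/well) were attached for 5 h, then treated for 24 h at 37 °C with compounds plus 0.75 µM PK11195. Luciferase luminescence (ONE-Glo) was read, with CellTiter-Fluor viability (Ex/Em 405/540 nm).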

[7] = HepG2 viability counterscreen (readout 2: ATP content) against the NCATS DSHEA and TCM libraries (AID 1794840);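 also: HepG2 cells exposed to substances for about 24 h; 0% is about no effect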
Method in brief: (§1)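 HepG2 cells (1,000 cells/well) attached ~4 h, then treated ~24 h at 37C with substances. Protease activity read by GF-AFC (25 uM final, 30 min, Ex/Em 380/510 nm); ATP content then by CellTiter-Glo luminescence.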

[8] = HepG2 viability counterscreen (readout 1: protease activity) against the NCATS DSHEA and TCM libraries (AID 1794841);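 also: cells exposed to compounds for about 24 h before the protease read; 0% is about no effect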
Method in brief: as §1

[9] = molecular target: Cytochrome P450 3A4 (Homo sapiens) (UniProt P08684); experiment: qHTS for inhibitors of CYP3A4 against the NCATS DSHEA and TCM libraries (AID 1919971);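 also: % is scaled to controls: 0 for no effect and ±100 for the full control effect; inhibition lowers luminescence from luciferin made by CYP3A4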
Chain of Cytochrome P450 3A4 (Homo sapiens) (P08684 whole entry, looked up, canonical isoform): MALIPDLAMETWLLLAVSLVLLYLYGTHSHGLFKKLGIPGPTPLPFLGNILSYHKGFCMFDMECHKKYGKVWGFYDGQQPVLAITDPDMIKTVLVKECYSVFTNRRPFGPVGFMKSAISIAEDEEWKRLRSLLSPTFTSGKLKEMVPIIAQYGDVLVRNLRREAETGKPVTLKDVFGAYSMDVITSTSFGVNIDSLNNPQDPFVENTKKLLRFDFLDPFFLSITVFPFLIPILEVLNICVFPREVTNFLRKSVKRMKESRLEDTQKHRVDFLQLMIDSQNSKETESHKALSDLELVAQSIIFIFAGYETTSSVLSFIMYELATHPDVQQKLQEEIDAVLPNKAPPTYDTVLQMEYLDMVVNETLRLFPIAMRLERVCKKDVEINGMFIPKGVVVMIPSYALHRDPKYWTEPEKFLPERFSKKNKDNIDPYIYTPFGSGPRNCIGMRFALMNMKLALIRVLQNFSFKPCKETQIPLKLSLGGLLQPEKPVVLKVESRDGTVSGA
Method in brief: (§2)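 Each CYP isoform and its pro-luciferin substrate, at isoform-specific final concentrations, were preincubated 15 min at RT with substances. NADPH regeneration solution (1x) started a 30-45 min reaction, and P450-Glo luminescence was read.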

[10] = molecular target: Cytochrome P450 2D6 (Homo sapiens) (UniProt P10635); experiment: qHTS for inhibitors of CYP2D6 against the NCATS DSHEA and TCM libraries (AID 1919972); also: % is scaled to controls: 0 for no effect and ±100 for the full control effect
Chain of Cytochrome P450 2D6 (Homo sapiens) (P10635 whole entry, looked up): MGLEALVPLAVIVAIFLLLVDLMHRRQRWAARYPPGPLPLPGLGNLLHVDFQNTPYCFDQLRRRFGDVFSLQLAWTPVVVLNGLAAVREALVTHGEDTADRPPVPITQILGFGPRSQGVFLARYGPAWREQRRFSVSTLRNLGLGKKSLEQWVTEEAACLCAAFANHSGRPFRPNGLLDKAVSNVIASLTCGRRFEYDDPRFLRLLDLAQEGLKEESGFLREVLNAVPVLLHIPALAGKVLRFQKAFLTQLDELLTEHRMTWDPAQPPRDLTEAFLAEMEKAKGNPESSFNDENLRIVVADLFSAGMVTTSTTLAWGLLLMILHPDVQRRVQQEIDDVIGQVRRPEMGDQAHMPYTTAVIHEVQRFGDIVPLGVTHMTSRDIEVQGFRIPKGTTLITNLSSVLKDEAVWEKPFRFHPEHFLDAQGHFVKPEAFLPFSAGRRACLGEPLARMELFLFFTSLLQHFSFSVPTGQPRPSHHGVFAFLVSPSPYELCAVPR
Method in brief: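 CYP2D6 enzyme with pro-luciferin substrate in manufacturer buffer (typically 100 mM KPO4), preincubated 15 min RT with substances (most at 19.5 nM upward); NADPH regeneration system (1x) started 30–45 min RT reaction; P450-Glo luminescence read after 30 min; quinidine as intraplate control.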

[11] = molecular target: Cytochrome P450 2C19 (Homo sapiens) (UniProt P33261); experiment: qHTS for inhibitors of CYP2C19 against the NCATS DSHEA and TCM libraries (AID 1919974);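 also: luminescence from luciferin released by CYP2C19 oxidation of a pro-luciferin substrate; % is scaled to controls: 0 for no effect and ±100 for the full control effect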
Chain of Cytochrome P450 2C19 (Homo sapiens) (P33261 whole entry, looked up): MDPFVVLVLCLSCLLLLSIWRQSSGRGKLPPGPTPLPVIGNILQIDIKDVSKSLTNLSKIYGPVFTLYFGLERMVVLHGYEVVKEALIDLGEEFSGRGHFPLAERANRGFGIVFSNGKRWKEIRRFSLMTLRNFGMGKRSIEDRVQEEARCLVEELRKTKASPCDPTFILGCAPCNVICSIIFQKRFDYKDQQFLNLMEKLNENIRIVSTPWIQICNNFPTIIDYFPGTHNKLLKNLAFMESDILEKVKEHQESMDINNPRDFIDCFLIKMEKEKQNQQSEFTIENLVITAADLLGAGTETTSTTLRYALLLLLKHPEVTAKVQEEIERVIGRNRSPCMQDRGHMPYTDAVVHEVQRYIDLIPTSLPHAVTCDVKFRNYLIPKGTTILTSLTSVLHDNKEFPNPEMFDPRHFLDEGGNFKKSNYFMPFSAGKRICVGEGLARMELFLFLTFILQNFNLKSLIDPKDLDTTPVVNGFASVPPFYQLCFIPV
Method in brief: as §2

[12] = KB-3-1 P-gp reporter qHTS against the NCATS DSHEA and TCM libraries (AID 1919975); also: 0% is about no effect
Method in brief: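 Parental KB-3-1 human cervical adenocarcinoma cells (500 cells/well, DMEM + 10% FBS) were treated with substances for ~72 h at 37C; viability was read by CellTiter-Glo luminescence.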

[13] = molecular target: Cytochrome P450 1A2 (Homo sapiens) (UniProt P05177); experiment: qHTS for inhibitors of CYPIA2 against the NCATS DSHEA and TCM libraries (AID 1919976); also: series mostly up to about 37 µM; % is scaled to controls: 0 for no effect and ±100 for the full control effect
Chain of Cytochrome P450 1A2 (Homo sapiens) (P05177 whole entry, looked up): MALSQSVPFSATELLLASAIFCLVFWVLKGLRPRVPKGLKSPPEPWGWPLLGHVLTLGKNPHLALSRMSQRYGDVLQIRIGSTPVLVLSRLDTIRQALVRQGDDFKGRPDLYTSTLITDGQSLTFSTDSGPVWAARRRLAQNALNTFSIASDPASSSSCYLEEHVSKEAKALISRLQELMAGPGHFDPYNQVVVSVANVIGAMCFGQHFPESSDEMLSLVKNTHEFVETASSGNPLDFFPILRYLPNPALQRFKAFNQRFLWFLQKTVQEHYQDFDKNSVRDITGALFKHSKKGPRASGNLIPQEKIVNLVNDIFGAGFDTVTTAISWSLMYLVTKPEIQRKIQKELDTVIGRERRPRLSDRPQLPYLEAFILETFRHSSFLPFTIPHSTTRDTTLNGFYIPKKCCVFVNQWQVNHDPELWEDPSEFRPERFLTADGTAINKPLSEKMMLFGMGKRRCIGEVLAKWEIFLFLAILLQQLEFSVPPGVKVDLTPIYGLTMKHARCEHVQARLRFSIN
Method in brief: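 Reaction started with 1x NADPH regeneration solution and run 30-45 min, room temperature, protected from light, after compounds sat 15 min with CYP1A2 and pro-luciferin substrate. P450-Glo detection gave luminescence; furafylline served as control.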

[14] = qHTS Counterscreen for compound interference against the NCATS DSHEA and TCM libraries (AID 1919978); conditions: firefly luciferase detection reagent interference, luminescence; also: % of control where 0% means no effect
Method in brief: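 D-luciferin (1 uM final) or 100 mM potassium phosphate buffer alone was preincubated 15 min at RT with compounds (19.5 nM to 39.8 uM final). Luciferin detection reagent was then added and luminescence read after 30 min at RT.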

[15] = Dual reporter qHTS for agonist of Pregnane X Receptor (hPXR) against the NCATS DSHEA and TCM libraries: Fluorescence readout (AID 1920058); also: 0% is about no effect
Method in brief: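 Viability readout (CellTiter-Fluor, 405/540 nm, 1 h) from agonist-mode PXR dual reporter in hPXR-Luc HepG2 cells. Substances ~24 h, 37 °C, 5% CO2; rifampicin reference, tetraoctyl ammonium bromide cytotoxic control.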

[16] = molecular target: Nuclear receptor subfamily 1 group I member 2 (Homo sapiens) (UniProt O75469); experiment: Dual reporter qHTS for agonist of Pregnane X Receptor (hPXR) against the NCATS DSHEA and TCM libraries: Luminescence readout (AID 1920059); also: 0% is about no effect
Chain of Nuclear receptor subfamily 1 group I member 2 (Homo sapiens) (O75469 whole entry, looked up): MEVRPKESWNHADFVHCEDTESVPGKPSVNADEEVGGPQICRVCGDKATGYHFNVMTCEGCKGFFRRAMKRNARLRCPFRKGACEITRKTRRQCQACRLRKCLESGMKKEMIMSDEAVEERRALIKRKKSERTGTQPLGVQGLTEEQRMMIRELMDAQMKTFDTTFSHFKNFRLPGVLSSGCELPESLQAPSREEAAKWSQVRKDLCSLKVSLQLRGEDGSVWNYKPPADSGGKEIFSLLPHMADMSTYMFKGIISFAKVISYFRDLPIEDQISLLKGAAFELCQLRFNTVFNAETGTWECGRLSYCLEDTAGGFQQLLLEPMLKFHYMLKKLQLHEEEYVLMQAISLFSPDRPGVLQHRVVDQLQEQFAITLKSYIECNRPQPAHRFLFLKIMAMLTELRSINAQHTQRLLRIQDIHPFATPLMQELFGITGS
Method in brief: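 hPXR-LucHepG2 cells in phenol red-free DMEM with 5% charcoal-stripped FBS, 2000 cells/well, attached 5 h, then exposed 24 h at 37C to compounds; rifampicin as positive agonist control (2.8 nM–92 uM). Luciferase luminescence read.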

[17] = Dual reporter qHTS for antagonist of Pregnane X Receptor (hPXR) against the NCATS DSHEA and TCM libraries: Fluorescence Readout (AID 1920061); also: 0% is about no effect
Method in brief: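 hPXR-Luc HepG2 cells exposed 24 h at 37 C to compounds with 2 uM rifampicin in antagonist mode; luciferase luminescence measured by ONE-Glo, with CellTiter-Fluor viability read beforehand.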

CCCCCCCCCCCCCCCc1cccc(O)c1C(=O)O
inactive: Potency [1] | Potency [2]

COC[C@H]1C[C@@H](c2ncc(-c3ccc4c(c3)COc3cc5c(ccc6[nH]c([C@@H]7CC[C@H](C)N7C(=O)[C@@H](NC(=O)OC)C(C)C)nc65)cc3-4)[nH]2)N(C(=O)[C@H](NC(=O)OC)c2ccccc2)C1
inactive: Potency [1] | Potency [3]

O=S(=O)(Cl)c1ccc(-c2ccccc2)cc1
inactive: Potency [1]

CCOC(=O)NCCCC(=O)NCCc1ccccc1
inactive: Potency [1] | Potency [2]

C[C@H]1O[C@@H](O[C@H]2CC[C@@]3(C)C(CC[C@]4(C)[C@@H]3C=CC3=C5CC(C)(C)CC[C@]5(CO)[C@H](O)C[C@@]34C)[C@]2(C)CO)[C@H](O)[C@@H](O[C@@H]2O[C@H](CO)[C@@H](O)[C@H](O)[C@@H]2O)[C@H]1O (some centres undefined)
inactive: Potency [1] | Potency [2]

O=C(/C=C/c1ccc(O)c(O)c1)O[C@@H]1CC(O)(C(=O)O)C[C@@H](OC(=O)/C=C/c2ccc(O)c(O)c2)C1O (some centres undefined)
inactive: Potency [1] | outcome [4] | outcome [5] | Potency [6] | outcome [7] | outcome [8] | Potency [9] | Potency [10] | Potency [11] | outcome [12] | Potency [13] | max response [14] 3.46% | outcome [15] | Potency [16] | outcome [17]

Reference: PubChem BioAssay (NCATS)
